Test results reported in PubChem BioAssay (EPA / NIEHS).
Records with an inconclusive call do not appear. The source made the active and inactive calls. How the source made its calls, unless noted: active means hit-call score of the fitted dose curve at least 0.9, where 1 is the maximum; inactive means score below 0.9.

Columns and labels:
[1] = read-out: Phosphatase and tensin (PTEN), PTEN (gene 5728); assay: LTEA_HepaRG_PTEN: Life Technologies and Expression Analysis (LTEA) Assay for Phosphatase and tensin (PTEN) using HepaRG (AID 2283523); settings: mRNA level, 48 h; actives raise or lower the signal
Summary of the method: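 Expression of PTEN is quantified in the human liver line HepaRG following two days of dosing (top concentration 100 uM, half-log dilutions, 0.5% DMSO). Values derive from bidirectional curve fitting relative to DMSO controls.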

[2] = read-out: solute carrier (SLC22A1), SLC22A1 (gene 6580); assay: LTEA_HepaRG_SLC22A1: Life Technologies and Expression Analysis (LTEA) Assay for solute carrier (SLC22A1) using HepaRG (AID 2283524); settings: mRNA level, 48 h; actives raise or lower the signal
Summary of the method: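 Transcript induction or suppression of SLC22A1 in human HepaRG cultures is scored after 48 h chemical treatment, with DMSO (0.5%) as baseline for bidirectional fitting. Concentrations span eight half-log points topping at 100 uM.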

[3] = read-out: Pyruvate Dehydrogenase Kinase 4 (PDK4), PDK4 (gene 5166); assay: LTEA_HepaRG_PDK4: Life Technologies and Expression Analysis (LTEA) Assay for Pyruvate Dehydrogenase Kinase 4 (PDK4) using HepaRG (AID 2283525); settings: mRNA level, 48 h; actives raise or lower the signal
Summary of the method: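 Eight-point, half-log concentration series (max 100 uM, 0.5% DMSO) applied to differentiated HepaRG cells for 48 h in duplicate. Endpoint: PDK4 mRNA induction or repression by qRT-PCR against DMSO baseline.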

[4] = read-out: NAD(P)H dehydrogenase [quinone] 1 (NQO1), NQO1 (gene 1728); assay: LTEA_HepaRG_NQO1: Life Technologies and Expression Analysis (LTEA) Assay for NAD(P)H dehydrogenase [quinone] 1 (NQO1) using HepaRG (AID 2283526); settings: mRNA level, 48 h; actives raise or lower the signal
Summary of the method: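 qRT-PCR read-out (Fluidigm TaqMan), normalized to three housekeeping genes, after 48 h chemical exposure of HepaRG cells. Concentrations: eight points, top 100 uM, half-log steps, 0.5% DMSO vehicle. Gain or loss of signal fitted relative to DMSO.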

[5] = read-out: Nuclear factor erythroid 2-related factor 2 (Homo sapiens) (UniProt Q16236); assay: LTEA_HepaRG_NFE2L2: Life Technologies and Expression Analysis (LTEA) Assay for Nuclear factor erythroid 2-related factor 2 (NFE2L2) Transcription Factor using HepaRG (AID 2283527); settings: mRNA level, 48 h; actives raise or lower the signal
Summary of the method: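 Human liver HepaRG line treated in duplicate for 48 h with an eight-point series topping at 100 uM. Gene expression of NFE2L2 by qRT-PCR, bidirectionally fitted against the vehicle control.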

[6] = read-out: succinate dehydrogenase complex iron sulfur subunit B (SDHB), SDHB (gene 6390); assay: LTEA_HepaRG_SDHB: Life Technologies and Expression Analysis (LTEA) Assay for succinate dehydrogenase complex iron sulfur subunit B (SDHB) using HepaRG (AID 2283528); settings: mRNA level, 48 h; actives raise or lower the signal
Summary of the method: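 HepaRG, 48 h exposure, 8-pt half-log series from 100 uM in 0.5% DMSO, duplicates. Readout: SDHB mRNA by Fluidigm qRT-PCR vs housekeeping genes; bidirectional fit relative to DMSO.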

[7] = read-out: Signal transducer and activator of transcription 3 (Homo sapiens) (UniProt P40763); assay: LTEA_HepaRG_STAT3: Life Technologies and Expression Analysis (LTEA) Assay for Signal transducer and activator of transcription (STAT3) using HepaRG (AID 2283529); settings: mRNA level, 48 h; actives raise or lower the signal
Summary of the method: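 In this transcriptional endpoint, HepaRG cultures receive test chemicals at up to 100 uM for 48 h, tested in duplicate. STAT3 mRNA is normalized to ACTB, GAPDH and POLR2A.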

[8] = read-out: solute carrier (SLCO1B1), SLCO1B1 (gene 10599); assay: LTEA_HepaRG_SLCO1B1: Life Technologies and Expression Analysis (LTEA) Assay for solute carrier (SLCO1B1) using HepaRG (AID 2283530); settings: mRNA level, 48 h; actives raise or lower the signal
Summary of the method: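 Gain or loss of SLCO1B1 mRNA is fitted against the 0.5% DMSO vehicle in human HepaRG liver cells treated 48 h at up to 100 uM in half-log steps. Expression comes from qRT-PCR normalized to endogenous controls.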

[9] = read-out: sulfotransferase 2A1 (SULT2A1), SULT2A1 (gene 6822); assay: LTEA_HepaRG_SULT2A1: Life Technologies and Expression Analysis (LTEA) Assay for sulfotransferase 2A1 (SULT2A1) using HepaRG (AID 2283531); settings: mRNA level, 48 h; actives raise or lower the signal
Summary of the method: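 Cells were plated and cultured 48 h, switched to serum-free induction medium, then dosed in duplicate for 48 h (8 concentrations, max 100 uM). RNA was isolated and SULT2A1 expression measured by qRT-PCR; gain or loss of signal fitted relative to DMSO.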

[10] = read-out: Transforming Growth Factor (TGFA), TGFA (gene 7039); assay: LTEA_HepaRG_TGFA: Life Technologies and Expression Analysis (LTEA) Assay for Transforming Growth Factor (TGFA) using HepaRG (AID 2283532); settings: mRNA level, 48 h; actives raise or lower the signal
Summary of the method: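 Gene expression of TGFA was quantified by qRT-PCR after human HepaRG cells were treated for 48 h with test chemicals (eight concentrations, highest 100 uM, 0.5% DMSO). Activity in either direction was fitted relative to DMSO.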

[11] = read-out: Transforming Growth Factor (TGFB1), TGFB1 (gene 7040); assay: LTEA_HepaRG_TGFB1: Life Technologies and Expression Analysis (LTEA) Assay for Transforming Growth Factor (TGFB1) Transporter using HepaRG (AID 2283533); settings: mRNA level, 48 h; actives raise or lower the signal
Summary of the method: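 Expression change of TGFB1 in human HepaRG cells is measured after a 48 h chemical exposure, up to 100 uM in 0.5% DMSO vehicle. Curves are fitted in both directions relative to the DMSO baseline.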

[12] = read-out: TIMP1, TIMP1 (gene 7076); assay: LTEA_HepaRG_TIMP1: Life Technologies and Expression Analysis (LTEA) Assay for TIMP1 using HepaRG (AID 2283534); settings: mRNA level, 48 h; actives raise or lower the signal;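 further: TaqMan qRT-PCR signal normalized to ACTB GAPDH and POLR2A housekeeping genes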
Summary of the method: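 We dosed human liver HepaRG cultures for 48 hours with up to 100 uM test chemical and measured TIMP1 expression by qRT-PCR. Activity in either direction is fitted relative to the 0.5% DMSO vehicle.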

[13] = read-out: Tumor necrosis factor receptor 1 (TNFRSF1A), TNFRSF1A (gene 7132); assay: LTEA_HepaRG_TNFRSF1A: Life Technologies and Expression Analysis (LTEA) Assay for Tumor necrosis factor receptor 1 (TNFRSF1A) using HepaRG (AID 2283535); settings: mRNA level, 48 h; actives raise or lower the signal
Summary of the method: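 Expression of TNFRSF1A in human HepaRG liver cells was measured by qRT-PCR 48 h after chemical dosing (maximum 100 uM). Bidirectional curve fitting used 0.5% DMSO as baseline.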

[14] = read-out: Thyroid Hormone Responsive (THRSP), THRSP (gene 7069); assay: LTEA_HepaRG_THRSP: Life Technologies and Expression Analysis (LTEA) Assay for Thyroid Hormone Responsive (THRSP) using HepaRG (AID 2283536); settings: mRNA level, 48 h; actives raise or lower the signal
Summary of the method: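 Cell model: human HepaRG, approx. 100,000 cells/well, 0.5% DMSO vehicle. Exposure lasts 48 h; phenobarbital 1 mM serves as induction positive control. Gene expression is measured by qRT-PCR against three endogenous control genes.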

[15] = read-out: UDP glucuronosyltransferase (UGT1A1), UGT1A1 (gene 54658); assay: LTEA_HepaRG_UGT1A1: Life Technologies and Expression Analysis (LTEA) Assay for UDP glucuronosyltransferase (UGT1A1) using HepaRG (AID 2283538); settings: mRNA level, 48 h; actives raise or lower the signal
Summary of the method: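 HepaRG, 48 h chemical exposure (top 100 uM, half-log 8-pt, 0.5% DMSO vehicle), duplicate wells; qRT-PCR (TaqMan, Fluidigm array) for UGT1A1 mRNA, housekeeping-normalized; bidirectional curve fit vs DMSO baseline.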

[16] = read-out: UDP glucuronosyltransferase (UGT1A6), UGT1A6 (gene 54578); assay: LTEA_HepaRG_UGT1A6: Life Technologies and Expression Analysis (LTEA) Assay for UDP glucuronosyltransferase (UGT1A6) using HepaRG (AID 2283539); settings: mRNA level, 48 h; actives raise or lower the signal
Summary of the method: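 Endpoint is UGT1A6 transcript induction or loss in a human liver cell line, quantified by TaqMan qRT-PCR 48 h after dosing. Concentrations ran from 100 uM downward in half-log steps in 0.5% DMSO; activity was fitted in both directions versus vehicle.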

[17] = read-out: X-box binding protein 1 (XBP1), XBP1 (gene 7494); assay: LTEA_HepaRG_XBP1: Life Technologies and Expression Analysis (LTEA) Assay for X-box binding protein 1 (XBP1) using HepaRG (AID 2283540); settings: mRNA level, 48 h; actives raise or lower the signal
Summary of the method: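 Human HepaRG monolayers receive test chemical for 48 h across an eight-point half-log series starting at 100 uM. XBP1 mRNA gain or loss is scored against DMSO by qRT-PCR.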

[18] = read-out: Cellular tumor antigen p53 (Homo sapiens) (UniProt P04637); assay: LTEA_HepaRG_TP53: Life Technologies and Expression Analysis (LTEA) Assay for Tumor Protein P53 (TP53) using HepaRG (AID 2283537); settings: mRNA level, 48 h; actives raise or lower the signal
Summary of the method: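 HepaRG, 48 h exposure, top 100 uM, half-log 8-point, 0.5% DMSO vehicle, duplicates. Read: TP53 mRNA by TaqMan qRT-PCR, normalised to ACTB/GAPDH/POLR2A; bidirectional fit vs DMSO.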

[19] = LTEA_HepaRG_LDH_cytotoxicity: Cytotoxicity Assessment in the Life Technologies and Expression Analysis (LTEA) Assay (AID 2283563; active means hit-call score of the fitted dose curve at least 0.9, where 1 is the maximum)
Summary of the method: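 Human HepaRG hepatic cells are treated with test chemicals for 48 h at up to 100 uM in 0.5% DMSO. Cytotoxicity is scored from medium LDH against the vehicle control.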

[20] = ATG_XTT_Cytotoxicity: Cytotoxicity Assessment in the Attagene TRANS-FACTORIAL HepG2 Assay (AID 2283584; active means hit-call score of the fitted dose curve at least 0.9, where 1 is the maximum)
Summary of the method: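 Transfect HepG2 with GAL4-UAS reporter units, dose compound, incubate 24 h, then measure viable cell number by XTT. Fit concentration response against DMSO baseline.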

Measured: AC50

Chain of Signal transducer and activator of transcription 3 (Homo sapiens) (P40763 whole entry, looked up): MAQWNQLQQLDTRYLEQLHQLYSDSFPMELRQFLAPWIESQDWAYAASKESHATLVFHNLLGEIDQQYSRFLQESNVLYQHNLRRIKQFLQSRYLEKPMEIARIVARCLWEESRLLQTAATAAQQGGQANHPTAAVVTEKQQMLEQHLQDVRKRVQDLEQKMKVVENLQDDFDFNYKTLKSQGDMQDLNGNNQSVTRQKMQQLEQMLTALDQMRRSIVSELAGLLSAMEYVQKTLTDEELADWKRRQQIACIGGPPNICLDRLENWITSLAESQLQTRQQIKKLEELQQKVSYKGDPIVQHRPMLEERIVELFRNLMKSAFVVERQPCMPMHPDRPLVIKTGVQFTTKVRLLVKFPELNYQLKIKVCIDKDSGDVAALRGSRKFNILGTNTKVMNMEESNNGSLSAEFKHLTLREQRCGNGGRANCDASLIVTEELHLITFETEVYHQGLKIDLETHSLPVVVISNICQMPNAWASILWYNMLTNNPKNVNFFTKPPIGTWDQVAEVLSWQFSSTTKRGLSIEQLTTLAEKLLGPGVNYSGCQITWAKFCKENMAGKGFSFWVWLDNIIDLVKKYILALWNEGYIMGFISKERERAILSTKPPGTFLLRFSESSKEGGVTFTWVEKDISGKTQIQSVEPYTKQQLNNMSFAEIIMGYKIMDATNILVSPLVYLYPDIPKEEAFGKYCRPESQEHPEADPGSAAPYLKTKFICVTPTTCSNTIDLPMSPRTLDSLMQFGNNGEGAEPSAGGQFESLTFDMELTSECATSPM
Chain of Nuclear factor erythroid 2-related factor 2 (Homo sapiens) (Q16236 whole entry, looked up): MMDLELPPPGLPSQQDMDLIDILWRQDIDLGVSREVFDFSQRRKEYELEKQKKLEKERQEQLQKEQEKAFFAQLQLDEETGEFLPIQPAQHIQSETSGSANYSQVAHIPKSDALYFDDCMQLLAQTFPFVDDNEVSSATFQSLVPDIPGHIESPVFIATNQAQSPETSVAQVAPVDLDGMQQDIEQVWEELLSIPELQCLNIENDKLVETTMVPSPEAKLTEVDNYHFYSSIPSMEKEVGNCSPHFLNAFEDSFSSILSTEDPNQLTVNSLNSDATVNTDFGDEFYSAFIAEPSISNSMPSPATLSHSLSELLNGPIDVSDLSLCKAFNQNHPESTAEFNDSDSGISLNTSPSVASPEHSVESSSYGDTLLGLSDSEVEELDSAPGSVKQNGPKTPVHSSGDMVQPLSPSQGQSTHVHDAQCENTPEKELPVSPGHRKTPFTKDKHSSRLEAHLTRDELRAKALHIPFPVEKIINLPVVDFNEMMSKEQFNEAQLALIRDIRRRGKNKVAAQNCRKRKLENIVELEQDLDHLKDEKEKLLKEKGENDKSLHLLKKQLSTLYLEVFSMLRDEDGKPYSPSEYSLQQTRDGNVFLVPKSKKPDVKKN
Chain of Cellular tumor antigen p53 (Homo sapiens) (P04637 whole entry, looked up): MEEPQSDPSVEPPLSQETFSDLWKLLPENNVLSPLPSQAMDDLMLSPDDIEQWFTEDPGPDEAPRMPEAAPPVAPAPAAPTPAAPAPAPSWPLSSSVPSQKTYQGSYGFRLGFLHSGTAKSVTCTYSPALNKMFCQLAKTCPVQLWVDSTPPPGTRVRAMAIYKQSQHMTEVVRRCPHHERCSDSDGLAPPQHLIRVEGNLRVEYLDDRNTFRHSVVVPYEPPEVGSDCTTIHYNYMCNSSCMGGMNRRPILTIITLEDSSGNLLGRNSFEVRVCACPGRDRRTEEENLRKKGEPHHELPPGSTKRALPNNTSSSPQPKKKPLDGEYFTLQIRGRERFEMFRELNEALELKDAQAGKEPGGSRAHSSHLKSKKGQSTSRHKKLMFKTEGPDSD

CCCOc1ccc(S(=O)(=O)N2CCN(CC)CC2)cc1-c1nc2c(CC)n(Cc3ccccn3)nc2c(=O)[nH]1
active: [3] 31.3 µM | [5] 25 µM | [8] 50 µM | [9] 18.1 µM | [11] 26.3 µM | [14] 50 µM | [15] 4.74 µM
not listed: [18] | [19] | [20]
inactive: all other assays above

CCCCCCCCCCCCCCO
inactive: all assays above

CCOC(N)=O
not listed: [4] | [20]
inactive: all other assays above
